Assay outcomes: PubChem, National Center for Advancing Translational Sciences (NCATS)
HepG2 tox: qHTS for Inhibitors of TGF-b: Cytotox Counterscreen. HepG2 CAGA-GFP viability, ATP luminescence, 18 h. Potency, µM (top dose mostly 46.1 µM), without a hit: at the highest dose activity change, negative = cytotoxicity, actives largely listed as cytotoxic. 0.76% of 410,000 active. AID 588856, 2011
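HepG2 CAGA-GFP cells (1000/well, DMEM with 1% FBS) received compound, then TGF-beta at 500 pg/mL final, and were incubated 18 hours at 37 degrees C. Viability was read by CellTiter-Glo luminescence. Media-only wells were set as complete cell-killing and DMSO as no toxicity.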
Gal4-VP16 FLuc: VP16 counterscreen qHTS for inhibitors of ROR gamma transcriptional activity; 3.5% of 310,000 active; Drosophila S2 Gal4-VP16 UAS-luciferase, luminescence, 20 h; Potency, µM (doses to about 53.6 µM), inactives show at the highest dose activity, negative = inhibition, actives largely listed as inhibitors;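 further: Gal4-VP16 expression switched on by copper sulfate through the metallothionein promoter; on the % scale 0 is the no-effect control and ±100 the full control effect; nearly all actives have a fitted effect of over 50% in size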
RORgamma inh: qHTS for inhibitors of ROR gamma transcriptional activity | 5.4% of 310,000 active | Drosophila S2 Gal4-RORgamma UAS-luciferase reporter, 20 h | AID 2551, 2010 | Potency, µM (doses to about 53.6 µM), for inactives: at the top dose activity change, negative = inhibition, actives largely listed as inhibitors | Nuclear receptor ROR-gamma (Mus musculus), P51450; further: on the % scale 0 is the no-effect control and ±100 the full control effect; nearly all actives have a fitted effect of over 60% in size
Target sequence (P51450 whole entry, looked up, the tested form may be a part): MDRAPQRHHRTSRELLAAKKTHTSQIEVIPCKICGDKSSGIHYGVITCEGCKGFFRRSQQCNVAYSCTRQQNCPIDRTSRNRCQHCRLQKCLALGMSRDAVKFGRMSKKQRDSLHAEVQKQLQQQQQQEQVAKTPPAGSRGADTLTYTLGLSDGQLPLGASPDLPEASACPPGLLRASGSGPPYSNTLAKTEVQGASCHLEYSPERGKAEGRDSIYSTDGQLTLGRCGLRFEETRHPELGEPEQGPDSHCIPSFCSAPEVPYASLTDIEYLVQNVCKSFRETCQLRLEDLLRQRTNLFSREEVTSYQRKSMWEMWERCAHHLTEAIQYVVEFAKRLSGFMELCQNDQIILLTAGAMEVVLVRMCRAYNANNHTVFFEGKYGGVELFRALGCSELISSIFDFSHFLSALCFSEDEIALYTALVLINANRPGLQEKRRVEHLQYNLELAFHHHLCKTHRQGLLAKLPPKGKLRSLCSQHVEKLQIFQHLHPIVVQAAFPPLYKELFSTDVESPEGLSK
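Drosophila S2 cells stably expressing Gal4-DBD/mouse RORγ fusion under metallothionein promoter plus UAS-luciferase; compound 1 h, then 700 uM CuSO4 induction for 20 h at ambient temperature; inhibition read as reduced luminescence.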
ATXN2 expr inh: Primary qHTS for Inhibitors of ATXN expression. Potency, µM (doses to about 57 µM), without a hit: at the highest dose activity change, negative = inhibition, usual class: inhibitors. 0.72% of 360,000 active. HEK-293 ATXN2-luciferase reporter, luminescence, 24 h; further: on the % scale 0 is the no-effect control and ±100 the full control effect; nearly all actives have a fitted effect of over 55% in size
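ATXN2-luciferase reporter cells (luciferase flanked by upstream and downstream ATXN2 gene portions) were treated 24 h at 37 °C with compounds at up to 57 uM. SteadyGlo luminescence gave expression; GF-AFC fluorescence gave viability.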
ATXN viability: Viability Counterscreen for Primary qHTS for Inhibitors of ATXN expression | S2 cells (HEK-293 line with an ATXN2-luciferase reporter) viability, CellTiter-Fluor protease fluorescence, 24 h | Potency, µM (highest dose often 56.7 µM), most hits filed as cytotoxic | 0.49% of 400,000 active; further: nearly all actives have a fitted effect of over 40% in size
TGFb SMAD3 inh: qHTS for Inhibitors of TGF-b | HepG2 CAGA-GFP TGF-b/SMAD3 reporter, GFP fluorescence, 18 h; TGF-beta stimulated, 500 pg/mL final | Potency, µM (titrated, usually from 46.1 µM), for inactives: at the top dose activity, negative = inhibition, most hits filed as inhibitors | 1.2% of 410,000 active; further: on the % scale 0 is the no-effect control and ±100 the full control effect; nearly all actives have a fitted effect of over 65% in size
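Using HEPG2 CAGA-GFP reporter cells at 1000 cells/well, we pinned test compounds, stimulated with recombinant TGF-beta (500 pg/mL final) and measured total well GFP after 18 h.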
Starred values were filed as active, the others as inactive; i = inactive; ? = inconclusive; · = no result given; [ ] = remark or other dose. Only some compounds are listed: those with a hit (about 6.1% of all), similar ones and a draw of the others. The call rests on the fitted dose curve; in most records, active means well fitted curve in the direction sought with a large enough effect; inconclusive means small, poorly fitted or top-dose-only effect, or another doubt; inactive means no such curve, though single readings can be large; an effect the other way counts as inactive or inconclusive. Potency means the concentration at half of the fitted maximal effect.

SMILES	HepG2 tox	Gal4-VP16 FLuc	RORgamma inh	ATXN2 expr inh	ATXN viability	TGFb SMAD3 inh
COc1ccc(C(=O)NCCn2cc(SCC(=O)Nc3ccc(C)cc3)c3ccccc32)cc1	-3%	·	·	?	?	?
CCOc1cc(CNCCCN2CCOCC2)cc(Br)c1OCc1ccccc1Cl	-93%	?	?	-22%[11.3 µM]	?	14µM*
Cc1ccc2c(c1)C(=O)C(=O)N2Cc1ccc(OCCC(C)C)cc1	-5%	·	·	·	·	?
COc1cc(-c2nc3ccccc3s2)ccc1O	-40%	-10%	-7%	87%	i	-19%
O=S(=O)(c1ccc2c(c1)C(=NO)c1cc(S(=O)(=O)N3CCCCC3)ccc1-2)N1CCCCC1	1.8µM*	3.2µM*	3.5µM*	3.5µM*	3.5µM*	?
COc1cc(C(=O)NCC(c2ccco2)S(=O)(=O)c2cccs2)cc(OC)c1OC (centres undefined)	6%	·	·	·	·	25%
Cc1ccc(NC(=O)c2cc3c([nH]c2=O)CC(c2ccccc2)CC3=O)cc1 (centres undefined)	-8%	·	·	·	·	-2%
CC1(C)C(=O)C=CC(=O)C(C)(C)C(=O)C=CC(=O)C(C)(C)C2=CC=C(O2)C(C)(C)C(=O)C=CC1=O	-15%	·	·	25µM*	·	-6%
CCCC(=O)NC(c1cccs1)c1cc(Cl)c2cccnc2c1O (centres undefined)	-31%	0.5µM*	0.4µM*	-22%[11.3 µM]	i	?
COc1ccc(Cl)cc1CC1(C)C(=O)Nc2ccc(-c3ccccc3OC)cc21 (centres undefined)	-94%	·	·	?	i	?
Cc1cccc(OCC(=O)Nc2ccc3c(c2)nc(CCN2CCN(c4ccccn4)CC2)n3C)c1	-9%	1%	-19%	14µM*	?	-29%
CC(C)Oc1ccc(C(=O)N(Cc2ccco2)c2ccccn2)cc1	-4%	·	·	29%	i	?
CCOC(=O)C1CCN(C(=O)c2ccc3c(=O)n4nc(Nc5cc(C)ccc5C)sc4nc3c2)CC1	-26%	-21%	31%	-30%	i	13µM*
CSc1ncccc1C(=O)Nc1nc2ccc(Oc3ccccc3)cc2s1	-45%	?	10µM*	·	i	?
O=C(COc1ccccc1C(=O)Nc1cccc(F)c1)Nc1ccc(Br)cc1	2%	·	·	·	·	2%
NS(=O)(=O)c1ccc(CCNC(=O)Cn2c(=O)c3cccn3c3ccc(F)cc32)cc1	-3%	·	·	·	·	-2%
O=C(OCn1ncc(Cl)c(Cl)c1=O)c1ccc(C(F)(F)F)cc1	10µM*	7.1µM*	?	?	?	-13%
C=CCNC(=S)N/N=C/c1ccc(-c2ccc(Br)cc2)o1	-20%	0.4µM*	0.35µM*	5%	i	0%
CCCCOC(=O)c1ccc(-c2ccc(/C=N/NC(=S)NCC)o2)cc1	-50%	2.5µM*	0.35µM*	11%	i	-27%
O=C(N/N=C/c1cn[nH]c1-c1ccccc1)c1ccco1	-3%	-22%[10 µM]	-25%	39%	i	-3%
COc1ccc(NC(=O)CSc2nc(O)c(C/C=C/c3ccccc3)c(=O)[nH]2)cc1	-15%	·	·	-6%	i	2%
CC(C)c1ccc(-n2cccc2/C=C2/C(=N)N3C=CSC3=NC2=O)cc1	-36%	16µM*	7.1µM*	-2%	i	?
Cc1[nH]n(C(N)=S)c(=O)c1N=Nc1cccc(C(F)(F)F)c1	-12%	0.4µM*	0.11µM*	48%	i	7%
CCOc1ccc(C(Nc2cccnc2)c2cc(Cl)c3cccnc3c2O)cc1 (centres undefined)	-35%	?	5.6µM*	?	?	?
O=C(COc1ccccc1Cl)OCc1cc(=O)n2nc(C3CC3)sc2n1	2%	·	·	0%	i	-1%
SMILES	HepG2 tox	Gal4-VP16 FLuc	RORgamma inh	ATXN2 expr inh	ATXN viability	TGFb SMAD3 inh
CCC(C)Nc1nc(SC(C(C)=O)C(C)=O)nc(N(C)C)n1 (centres undefined)	0%	?	13µM*	-4%	i	-2%
O=C(Nc1ccccc1)c1cn(-c2ccccc2)nc1-c1ccccc1	-17%	·	·	-5%	i	-11%
Cc1ccccc1NC(=O)c1nc(S(C)(=O)=O)ncc1N(Cc1ccco1)Cc1sccc1C	-14%	·	·	-6%	i	1%
O=C(NC(=S)NCCC1=CCCCC1)c1cncc(Br)c1	-52%	8.9µM*	4.5µM*	20%	i	?
O=S(=O)(Nc1cccc(CCc2ccccn2)c1)c1ccc2ccccc2c1	-11%	2.5µM*	7.9µM*	-5%	i	-15%
CCCCCCc1cc2cc(C(=O)NCc3ccccc3)c(=N)oc2cc1O	0%	?	?	-34%	i	-7%
COCCn1ccc2c(OCC(=O)Nc3cccc(NC(C)=O)c3)cccc2c1=O	18µM*	·	·	3%	i	-4%
COc1ccc(OC)c(NC(=O)c2cc3c(n(-c4ccc(Cl)cc4)c2=O)CC(C)(C)CC3=O)c1	4%	·	·	4%	i	8%
CCc1sc(C(=O)Nc2nccs2)cc1C	-26%	?	7.9µM*	1%	i	0%
CCCn1cc(S(=O)(=O)c2ccc(C)c(C)c2)c(=O)c2cc(F)c(N3CCC(C)CC3)cc21	6%	·	·	·	·	-22%
Cn1nnnc1SCCNCc1ccccc1OCc1ccc(Cl)cc1Cl	-104%	·	·	·	·	?
CCOC(=O)C1CCC(CN(Cc2ccc(OC)cc2)S(=O)(=O)c2ccc(F)c(C(=O)Nc3c(C)cccc3C)c2)CC1 (centres undefined)	-7%	·	·	-6%	i	-6%
CCCCN(CCC(=O)O)c1ccc(/C=C/c2ccnc3ccccc23)cc1	5.6µM*	·	·	·	·	?
S=c1[nH]nc(-c2cccnc2)n1/N=C/C=C/c1ccccc1	-8%	?	4.5µM*	·	i	-5%
COC(=O)[C@@H](NC(=O)N1CCC(C)CC1)C(C)C	0.45µM*	6%	8%	-3%	i	4%
Cc1ccc2c(Cl)c(C)c(N3CCCC3)nc2n1	-9%	11µM*	2.8µM*	-4%	?	3%
CCOc1ccc(OCC)c(NC(=O)CCc2nc3cccnc3n2Cc2cccs2)c1	-30%	·	·	·	·	-10%
CCOc1ccccc1NC(=S)NCC1CCCO1 (centres undefined)	-3%	?	11µM*	3%	i	-2%
COCCNC(=S)NNC(=O)c1cc(C2CC2)nc2ccccc12	5%	-27%	11µM*	2%	i	-1%
